A selection: hits, their analogues and other compounds. The true share with any hit is near 17%.
ATXN viability: reduces viability in counter-screen for ATXN expression inhibitors | S2 cells (HEK-293 line with an ATXN2-luciferase reporter) viability, CellTiter-Fluor protease fluorescence, 24 h | Potency, µM (titrated, usually from 56.7 µM), hits mostly cytotoxic | 400,000 tested, 0.49% active; also: nearly all actives have a fitted effect of over 40% in size
HepG2 tox: HepG2 cytotoxicity, counter-screen for TGF-b inhibitors | 410,000 tested, 0.76% active | HepG2 CAGA-GFP viability, ATP luminescence, 18 h | Potency, µM (top dose mostly 46.1 µM), for inactives: top-dose activity change, negative = cytotoxicity, most hits filed as cytotoxic
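HepG2 CAGA-GFP cells (1000/well, DMEM with 1% FBS) received compound, then TGF-beta at 500 pg/mL final, and were incubated 18 hours at 37 degrees C. Viability was read by CellTiter-Glo luminescence. Media-only wells were set as complete cell-killing and DMSO as no toxicity.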
DT40 TDP1 no CPT: qHTS for Inhibitors of human tyrosyl-DNA phosphodiesterase 1 (TDP1): qHTS in cells in absence of CPT; 420,000 tested, 15% active; DT40 Tdp1-/- hTDP1 cells, no CPT, ATP luminescence, 48 h; Potency, µM (top dose mostly 46.2 µM), inactives show top-dose activity change, negative = growth inhibition, most hits filed as inhibitors; also: % is scaled to controls: 0 for no effect and ±100 for the full control effect; nearly all actives have a fitted effect of over 55% in size
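Readout: luminescence from CellTiter-Glo after 30 min in the dark at RT. Cells: DT40 Tdp1-/- with stable hTDP1, 400/well. Exposure: compounds alone, ≥48 hr, 37 °C.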
TGFb inhibitor: TGF-b pathway inhibition | HepG2 CAGA-GFP TGF-b/SMAD3 reporter, GFP fluorescence, 18 h; TGF-beta stimulated, 500 pg/mL final | Potency, µM (top dose mostly 46.1 µM), without a hit: top-dose activity, negative = inhibition, most hits filed as inhibitors | 410,000 tested, 1.2% active | AID 588855; also: % is scaled to controls: 0 for no effect and ±100 for the full control effect; nearly all actives have a fitted effect of over 65% in size
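Smad-responsive CAGA-GFP expression was quantified in HEPG2 cells exposed to compounds and 500 pg/mL final TGF-beta for 18 h at 37 degrees C; unstimulated wells defined full inhibition.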
ATXN2 expr inh: inhibitors of ATXN2 expression | HEK-293 ATXN2-luciferase reporter, luminescence, 24 h | 360,000 tested, 0.72% active | Potency, µM (highest dose often 57 µM), for the others: at the highest dose activity change, negative = inhibition, most hits filed as inhibitors; also: % is scaled to controls: 0 for no effect and ±100 for the full control effect; nearly all actives have a fitted effect of over 55% in size
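ATXN2-luciferase reporter cells (luciferase flanked by upstream and downstream ATXN2 gene portions) were treated 24 h at 37 °C with compounds at up to 57 uM. SteadyGlo luminescence gave expression; GF-AFC fluorescence gave viability.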
TDP1 cell CPT: growth inhibition of DT40 Tdp1-/-;hTDP1 cells with camptothecin (screen for TDP1 inhibitors). chicken DT40 Tdp1-/-;hTDP1 cells + 20 nM CPT, ATP luminescence, 48 h. Potency, µM (titrated, usually from 46.2 µM), without a hit: top-dose activity change, negative = growth inhibition, actives largely listed as inhibitors. 420,000 tested, 12% active; also: % is scaled to controls: 0 for no effect and ±100 for the full control effect; nearly all actives have a fitted effect of over 55% in size
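Cell growth measured by CellTiter-Glo luminescence after a minimum 48 h, 37 C compound exposure with 20 nM CPT in Tdp1-knockout DT40 cells stably expressing hTDP1, seeded 400/well; qHTS titration format.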
* hit, by the source's call; i = inactive; ? = inconclusive; nt = no result shown; [ ] = another dose, or the depositor's remark. Calls follow the shape of the dose curve; as a rule, active = well fitted curve in the direction sought with a large enough effect; inconclusive = small, poorly fitted or top-dose-only effect, or another doubt; inactive = no such curve, though single readings can be large; an effect the other way counts as inactive or inconclusive. Potency is read from the fitted curve at half-maximal effect.

SMILES | ATXN viability | HepG2 tox | DT40 TDP1 no CPT | TGFb inhibitor | ATXN2 expr inh | TDP1 cell CPT
O=P(OC1CCCCC1)(OC1CCCCC1)C(Nc1ccccc1)c1cccnc1 (stereo not given) | ? | 31% | 15µM* | 26% | -32% | ?
COc1ccc2oc3cc(C)[n+]([O-])c(-c4ccc(C)cc4)c3c2c1 | i | -18% | 0.21µM* | ? | -27% | ?
O=C(c1ccc2c(=O)n(C3CCCC3)c(=S)[nH]c2c1)N1CCc2ccccc21 | i | 1% | 21µM* | 5% | -13% | 12µM*
CC(C)CN(C(=O)COc1ccc(-c2nnco2)cc1)C1CCS(=O)(=O)C1 (stereo not given) | i | 11% | 2% | 10% | 1% | ?
CCCCNc1nc(N)nc(-c2cc(Cl)ccc2O)n1 | i | -55% | 16µM* | ? | 91% | 18µM*
Cc1cc(C)cc(N2CC34C=CC(O3)C(C(=O)OCC(=O)NCc3ccco3)C4C2=O)c1 (stereo not given) | i | -8% | -23% | 0% | 7% | 3%
Cc1ccc(-c2ccc(=O)n(Cc3c(F)cccc3Cl)n2)cc1 | i | -9% | 18µM* | ? | -13% | ?
COc1ccccc1CCNC(=O)C(C)Sc1nc(-c2ccccc2)cc(C(F)(F)F)n1 (stereo not given) | i | -44% | 15µM* | -10% | -7% | 16µM*
Cc1ccc2[nH]c(=O)c(CN(Cc3ccc4c(c3)OCO4)Cc3nnnn3Cc3ccco3)cc2c1 | i | -3% | ? | ? | -1% | 12µM*
CCOc1ccc(N(CCCCO)C(=S)NC(=O)c2ccc(C)c(Br)c2)cc1 | i | -3% | -12% | -5% | 4% | -1%
COC(=O)C[C@H]1c2cc(C(F)(F)F)ccc2S(=O)(=O)N1c1ccc(N(C)C)cc1 | i | 11% | 10µM* | 1% | 11% | 13µM*
CCn1cc(C(=O)NCc2ccccc2Cl)cn1 | i | 14% | -23% | -4% | 1% | 22%
Cc1cc(Cl)ccc1OCC(=O)NCC(c1cccs1)N1CCOCC1 (stereo not given) | i | 6% | 16µM* | -8% | -24% | ?
Cc1ccc(CNC(=O)c2ccc(Cn3c(=O)c4ccccc4n(CC(=O)Nc4ccc(C)cc4C)c3=O)cc2)cc1 | i | 5% | ? | 12% | 13% | 16µM*
O=C(NCc1nc2ccccc2[nH]1)C1=C[C@@H](c2ccc(C(F)(F)F)cc2)C[C@@H](OCc2ccc(CO)cc2)O1 | ? | -28% | 18µM* | ? | -11% | ?
COc1cc(OC)cc(C2=Cc3ccccc3C(CC(=O)c3ccco3)N2c2ccc(-c3cncnc3)cc2)c1 (stereo not given) | i | nt | ? | nt | 11% | 8.2µM*
COC(=O)c1ccccc1-c1c2ccc(=N)cc-2oc2cc(N)ccc12 | nt | -27% | 0.58µM* | -97% | ? | 0.73µM*
CNc1nc(N)c([N+](=O)[O-])c(Nc2cccc(Cl)c2)n1 | ? | -2% | ? | 1% | nt | ?
CCOC(=O)[C@]12CCC=C1N(Cc1ccccc1)C(=O)[C@H](CC(=O)NCc1cccs1)C2 | i | nt | 23µM* | nt | 9% | ?
CCCS(=O)(=O)c1nc(S(=O)(=O)c2ccc(C)cc2)c(N2CCC3(CC2)OCCO3)s1 | i | -9% | -4% | -23% | 0% | -26%
O=C(c1ccc(F)cc1)C1CCN(C(=S)NCC2CCCO2)CC1 (stereo not given) | i | -2% | -14% | 1% | 1%[11.3 µM] | -30%
COc1ccccc1S(=O)(=O)Nc1ccc2nc(C)sc2c1 | i | -7% | 21µM* | -6% | 0% | 2.6µM*
CSc1ncc(C(=O)Nc2cccc(Cl)c2C)c(-c2ccccc2)n1 | i | -20% | ? | -2% | 7% | -16%
CC1(C(=O)Nc2ccc3[nH]ncc3c2)CCN1C(=O)Cc1ccc(-c2ccccc2)cc1 (stereo not given) | ? | -30% | 13µM* | 1% | -20% | 16µM*
O=C(CCCc1cccs1)Nc1ccc2c(c1)OCO2 | i | -28% | -1% | 2% | 67% | ?
SMILES | ATXN viability | HepG2 tox | DT40 TDP1 no CPT | TGFb inhibitor | ATXN2 expr inh | TDP1 cell CPT
CC(CN1C(C)CCCC1C)OC(=O)c1ccccc1Br (stereo not given) | ? | 5% | 1% | 1% | ? | 12%
Cc1ccc(S(=O)(=O)NCC(C)n2cncn2)cc1 (stereo not given) | i | 12% | 1% | -2% | 0% | 4%
COc1ccc(-c2nnn(Cc3ccccc3)n2)cc1OC | i | -5% | -20% | 23% | 8% | 2%
CC(=O)N1CCN(c2ccc(NC(=O)c3ccc4c(c3)OCCO4)cc2Cl)CC1 | i | -11% | ? | 2% | 19% | ?
COc1ccc(CCNC(=O)c2nc(SCc3ccc(F)cc3)ncc2Cl)cc1OC | nt | -22% | ? | ? | nt | 21µM*
Cc1ccc(NC(=O)Cc2ccccc2Cl)cc1S(=O)(=O)N(C)C | i | -24% | -28% | -43% | 1% | -22%
COc1cc2nc(Cl)nc(NC3CCN(Cc4ccccc4)CC3)c2cc1OC | nt | nt | 10µM* | nt | nt | 7.1µM*
CCCn1c(=O)c(C(=O)Nc2ccccc2C)c(O)c2ccccc21 | nt | 0% | ? | 15% | 5% | ?
COC(=O)C(c1ccccc1)C(C(=O)OC)c1ccccc1 (stereo not given) | i | -14% | -15% | -1% | nt | 3%
Clc1ccc(Cn2c3c(c4ccccc42)CCc2cc4ccccc4nc2-3)cc1 | nt | 1% | -7% | 6% | nt | 0%
COc1cc2nc(=S)n3[nH]c(COc4ccccc4C)nc3c2cc1OC | ? | -1% | 5.8µM* | -28% | ? | 1.2µM*
